This passage reports z-score and composite z-score results from PubChem BioAssay.

A short description of assay [1]: adipocyte viability effects, profiling panel, cell-based, 3T3-L1 adipocytes, calcein-AM fluorescence, 48 h, basal (AID 1163). The settings on record: 3T3-L1 adipocytes viability, higher = more signal.
A short description of assay [2]: HepG2 cell viability effects, profiling panel, calcein-AM fluorescence, 48 h, basal (AID 1164). As to conditions: higher = more signal.
Assay [3] can be described thus: MM1S cell viability effects, profiling panel, calcein-AM fluorescence, 48 h, basal (AID 1165).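 Further: viability of MM1S multiple myeloma cells under basal unstimulated conditions.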 The settings on record: higher = more signal.
A short description of assay [4]: basal RPMI8226 viability, no added stimulus, profiling panel, cell-based, calcein-AM fluorescence, 48 h, PK04 Diversity Set (AID 1166).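 Further: cells grown under basal conditions without added stimulus.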 As to conditions: RPMI8226 myeloma viability, higher = more signal.
The nature of assay [5]: basal HepG2 mitochondrial membrane potential changes, profiling panel, cell-based, JC-1 fluorescence, 24 h, 100 nL compound (AID 1167). As to conditions: higher = more signal.
Assay [6] can be described thus: basal 3T3-L1 adipocyte mitochondrial potential changes, profiling panel, cell-based, JC-1 fluorescence, 3T3-L1 adipocytes, 24 h, 100 nL compound (AID 1168). As to conditions: JC-1 mitochondrial fluorescence, higher = more signal, called active from +8 up or from −8 down.
Assay [7] is described as follows: basal RPMI8226 mitochondrial membrane potential changes, profiling panel, cell-based, JC-1 fluorescence, 24 h, 100 nL compound (AID 1169). The settings on record: RPMI8226 myeloma, JC-1 mitochondrial potential fluorescence, higher = more signal.
Assay [8] can be described thus: basal MM1S mitochondrial membrane potential changes, profiling panel, cell-based, JC-1 fluorescence, 24 h, 100 nL compound (AID 1170). As to conditions: higher = more signal.
The nature of assay [9]: A549 lung cancer cell viability effects, profiling panel, resazurin fluorescence, 24 h, PK04 Diversity Set (AID 1171). The settings on record: higher = more signal, called active from +8 up or from −8 down.
The nature of assay [10]: HepG2 liver cancer cell viability effects, profiling panel, resazurin fluorescence, 24 h, PK04 Diversity Set (AID 1172). The settings on record: higher = more signal. Background: Resazurin is reduced to fluorescent resorufin, in cell work by metabolically active cells.
Assay [11] can be described thus: basal S. cerevisiae growth modulation, no modifier, primary screen, OD600, strain BY4716, 24 h, basal condition (AID 1173). As to conditions: OD600, 24 h, higher = more signal, called active from +8 up or from −8 down.
The nature of assay [12]: MM1S myeloma cell viability, profiling panel, resazurin fluorescence, basal, 24 h, PK04 Diversity Set (AID 1174).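 Further: MM1S multiple myeloma cell line.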 As to conditions: higher = more signal, called active from +8 up or from −8 down.
Assay [13] addresses Dihydroorotate dehydrogenase (quinone), mitochondrial (Plasmodium falciparum (isolate 3D7)) (UniProt Q08210). As to the kind of experiment: PfDHODH enzyme inhibitors, primary screen, biochemical, C-terminal His tag, absorbance 600 nm (AID 1175).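 Further: recombinant parasite enzyme with a five histidine tag at its C terminus.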 The settings on record: DCIP absorbance 600 nm, higher = more signal, called active from +8 up or from −8 down.
The nature of assay [14]: S. cerevisiae RM11-1a growth modifiers, primary screen, strain RM11-1a, OD600, basal, 24 h (AID 1177).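 Further: cultures grown under basal conditions with no added stressor.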 The settings on record: OD600, 24 h, higher = more signal, called active from +8 up or from −8 down.
Assay [15] is described as follows: E. coli acrAB mutant growth effects, primary screen, E. coli filamentation inducers, strain DRC39, OD650, 24 h (AID 1178).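 Further: growth measured as culture turbidity by optical density at 650 nm.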 The settings on record: higher = more signal, called active from +8 up or from −8 down.
Assay [16] in a line: E. coli acrAB mutant growth effects, primary screen, E. coli filamentation inducers, strain DRC39, OD650, 48 h (AID 1179).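 Further: screen aims at cell division blockers that make cells filament.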 As to conditions: E. coli DRC39 delta-acrAB growth, higher = more signal, called active from +8 up or from −8 down.
Assay [17] in a line: RPMI8226 myeloma cell viability, profiling panel, resazurin fluorescence, basal, 24 h, PK04 Diversity Set (AID 1180).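 Further: RPMI8826 multiple myeloma cell line at 5000 cells per well.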 The settings on record: higher = more signal.
Assay [18] deals with E3 ubiquitin-protein ligase XIAP (Homo sapiens) (UniProt P98170). As to the kind of experiment: XIAP binders, primary screen, biophysical, small-molecule microarray, fluorescence 635 nm (AID 1181).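 Further: score merges 667 nm emission and signal to noise over triplicate slides.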 As to conditions: small-molecule microarray binding, higher = more signal.
Chain of E3 ubiquitin-protein ligase XIAP (Homo sapiens) (P98170 whole entry, looked up): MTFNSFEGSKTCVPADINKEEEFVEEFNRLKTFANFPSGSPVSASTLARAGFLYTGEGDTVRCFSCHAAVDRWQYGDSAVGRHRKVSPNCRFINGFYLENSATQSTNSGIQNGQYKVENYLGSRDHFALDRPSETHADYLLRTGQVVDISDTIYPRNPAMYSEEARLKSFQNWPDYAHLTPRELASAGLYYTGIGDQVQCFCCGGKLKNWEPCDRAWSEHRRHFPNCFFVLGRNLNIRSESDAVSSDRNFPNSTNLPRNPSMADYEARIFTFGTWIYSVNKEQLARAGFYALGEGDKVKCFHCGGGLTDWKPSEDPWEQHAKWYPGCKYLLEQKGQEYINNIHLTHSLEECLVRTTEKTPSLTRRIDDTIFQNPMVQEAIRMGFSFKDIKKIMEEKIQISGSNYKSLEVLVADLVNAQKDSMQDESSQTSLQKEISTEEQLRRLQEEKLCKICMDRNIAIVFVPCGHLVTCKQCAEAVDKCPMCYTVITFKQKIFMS
Assay [19] has as its system XIP peptide (Xip251-270) binding. In words: small-molecule binders of XIP peptide, primary screen, biochemical, small-molecule microarray, fluorescence 635/667 nm, 0.1 µg/mL protein (AID 1182). As to conditions: fluorescent protein binding, 635 nm, higher = more signal, called active from +8 up or from −8 down.
In a further assay the test system is XIP peptide (Xip251-270). As to the kind of experiment: small-molecule binders of XIP peptide, primary screen, biochemical, small-molecule microarray, fluorescence 635/667 nm, 0.5 µg/mL protein (AID 1183). As to conditions: small-molecule microarray binding, fluorescence 635 nm; higher = more signal.

Activity calls are given as the source filed them.

Chain of Dihydroorotate dehydrogenase (quinone), mitochondrial (Plasmodium falciparum (isolate 3D7)) (Q08210 whole entry, looked up): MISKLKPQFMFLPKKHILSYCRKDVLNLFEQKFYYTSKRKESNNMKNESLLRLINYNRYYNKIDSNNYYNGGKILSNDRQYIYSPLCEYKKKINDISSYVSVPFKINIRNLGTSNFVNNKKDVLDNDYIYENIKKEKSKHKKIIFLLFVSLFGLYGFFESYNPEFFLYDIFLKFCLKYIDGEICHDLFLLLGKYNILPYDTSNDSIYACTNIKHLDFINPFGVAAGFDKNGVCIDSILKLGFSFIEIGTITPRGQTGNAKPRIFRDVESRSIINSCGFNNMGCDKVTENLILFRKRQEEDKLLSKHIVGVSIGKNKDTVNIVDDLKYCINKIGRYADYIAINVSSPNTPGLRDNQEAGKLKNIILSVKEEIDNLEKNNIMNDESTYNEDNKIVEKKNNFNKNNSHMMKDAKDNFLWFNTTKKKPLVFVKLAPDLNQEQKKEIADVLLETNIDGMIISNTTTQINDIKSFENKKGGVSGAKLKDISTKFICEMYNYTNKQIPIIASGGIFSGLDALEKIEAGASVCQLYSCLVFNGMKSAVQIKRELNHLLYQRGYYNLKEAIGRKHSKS

In the case of `COc1ccc([Si](C)(C)[C@H]2[C@H](CC(=O)N3Cc4ccccc4C[C@H]3CO)O[C@@]3(C(=O)N(Cc4cccc(N5C(=O)COc6ccccc65)c4)c4ccccc43)[C@@H]2C)cc1`, the z-score in assay [1] is 1.8; in assay [2] it was -0.0432; in assay [3], -0.227; in assay [4], -1.19; in [5] it was 2.09; in [6] it was 0.335 (inactive). In addition, the z-score was -1.15 in assay [7]; 0.424 in assay [8]; -0.987 (inactive) in assay [9]; -0.593 in assay [10]; -0.855 (inactive) in assay [11]; -1.11 (inactive) in [12]. In addition, the z-score in assay [14] is 2.03 (inactive); in [15] it was 1.48 (inactive); in assay [16], -0.185 (inactive); in assay [17], -0.668. Also, the composite z-score in assay [13] is -0.0999 (inactive); in assay [18], -0.163; in assay [19], 1.83 (inactive); in the assay with XIP peptide (Xip251-270) it was 0.618.

`CO[C@H]1O[C@H](CO)[C@@H](OC(=O)CCc2ccccc2)[C@@H]2OC(=O)[C@H](Cc3ccccc3)C/C=C/C[C@@H](Cc3ccccc3)C(=O)O[C@@H]12`: the z-score in assay [1] was 0.234; in assay [2], 0.62; in assay [3], -0.0096; in [4], 0.212; in [5], 0.443; in assay [6], 0.886 (inactive). Moreover, the z-score in assay [7] was 0.12; in assay [8], 0.119; in assay [9], 1.43 (inactive); in assay [10], 1.02; in assay [11] it was -2.53 (inactive); in assay [12], 0.832 (inactive). In addition, the z-score in assay [14] was -0.103 (inactive); in [15], 1.19 (inactive); in assay [16], 0.754 (inactive); in assay [17] it was 0.884. The composite z-score in assay [13] is -15.6 (active); in assay [18], -0.039; in assay [19], 1.2 (inactive); in the assay with XIP peptide (Xip251-270), -0.0342.

`COCCCNC(=O)[C@@]1(Cc2ccccc2CN=[N+]=[N-])COC(c2ccc(OCCCO)cc2)=N1`: the z-score in assay [1] was 1.08; in [2], 0.501; in assay [3] it was -2.46; in [4], -0.77; in [5], 0.287; in assay [6], 1.33 (inactive). Further, the z-score is -0.724 in assay [7]; -0.376 in assay [8]; 0.616 (inactive) in assay [9]; 1.8 in assay [10]; -1.66 (inactive) in assay [11]; 0.0645 (inactive) in assay [12]. For the same molecule, the z-score was 0.493 (inactive) in [14], 2 (inactive) in assay [15], 1.61 (inactive) in assay [16] and 0.693 in [17]. In addition, the composite z-score in [13] is -0.49 (inactive); in [18], -0.0525; in [19], 1.94 (inactive); with XIP peptide (Xip251-270), 0.866.

On to `COC(=O)c1c2oc(c1C(=O)OC)C(=O)N[C@@H](C(C)C)Cn1nncc1C1(CCCCC1)NC(=O)N[C@H](CO)CC2`, for which the z-score in assay [1] is -0.5; in [2], 0.619; in assay [3] it was 0.276; in [4], -0.161; in assay [5], 1.58; in assay [6], 0.994 (inactive). In addition, the z-score in assay [7] is 0.144; in assay [8] it was 1.08; in assay [9], 2.11 (inactive); in assay [10], 2.17; in assay [11], -3.46 (inactive); in assay [12], 1.4 (inactive). Further, the z-score in [14] is -0.989 (inactive); in [15], 2.61 (inactive); in assay [16], 2.18 (inactive); in assay [17], 0.928. For the same molecule, the composite z-score in assay [13] is 0.62 (inactive); in assay [18], 0.0623; in assay [19], -0.503 (inactive); in the assay on XIP peptide (Xip251-270) it was -0.985.

Regarding `O=C1c2ccccc2[C@](Cc2ccccc2I)(C(=O)O)[C@H](c2ccc(CO)cc2)N1Cc1ccccc1Cl`, the z-score is 1 in assay [1]; -0.504 in assay [2]; -0.089 in [3]; -1.18 in assay [4]; -0.172 in assay [5]; 0.571 (inactive) in assay [6]. Moreover, the z-score was -0.565 in assay [7]; 0.295 in assay [8]; 0.177 (inactive) in [9]; 0.722 in assay [10]; -2.78 (inactive) in [11]; 1.34 (inactive) in assay [12]. The z-score in assay [14] was -1.29 (inactive); in [15] it was -0.0031 (inactive); in assay [16] it was -0.11 (inactive); in assay [17], 0.601. For the same molecule, the composite z-score in assay [13] is -0.812 (inactive); in assay [18] it was -0.148; in assay [19], 0.8 (inactive); with XIP peptide (Xip251-270) it was 0.507.

In the case of `CCCCCN1CC=CC23O[C@@H]4/C=C\CCC(C)OC(=O)C4[C@H]2C(=O)N(CCCO)[C@@H]3C1=O` (stereo not given in full), the z-score was 1.42 in [1]; 0.495 in [2]; -1.25 in [3]; 0.279 in [4]; 0.197 in assay [5]; 0.399 (inactive) in assay [6]. Besides, the z-score in [7] is 0.318; in [8], 0.962; in [9], 0.427 (inactive); in assay [10], 0.605; in [11], -1.26 (inactive); in assay [12], 1.5 (inactive). For the same molecule, the z-score was -0.599 (inactive) in assay [14], 1.54 (inactive) in assay [15], 1.11 (inactive) in [16] and 1.4 in [17]. Moreover, the composite z-score is 0.564 (inactive) in assay [13], -0.0351 in [18], 0.156 (inactive) in assay [19] and -0.827 in the assay on XIP peptide (Xip251-270).

For the molecule `C=CCN1C(=O)[C@@]2(O[C@@H](CCn3cc(CCO)nn3)[C@H]([Si](C)(C)c3ccc(OC)cc3)[C@H]2C)c2cc(N3C(=O)c4cccc5cccc3c45)ccc21`, the z-score in assay [1] is 0.0493; in assay [2], -4.79; in assay [3] it was -2.73; in assay [4], -4.46; in assay [5], -2.84; in assay [6], 1.32 (inactive). Moreover, the z-score in assay [7] is -1.15; in assay [8], -2.09; in assay [9], -5.51 (inactive); in assay [10], -6.41; in [11], -1.2 (inactive); in assay [12], -9.06 (active). Besides, the z-score in assay [14] is 1.19 (inactive); in assay [15] it was 2.37 (inactive); in assay [16], 2.05 (inactive); in assay [17], -6.23. Moreover, the composite z-score in assay [13] is -0.0753 (inactive); in [18], 0.137; in assay [19], 0.254 (inactive); in the assay with XIP peptide (Xip251-270), 0.339.

On to `C=CCC(OC(C)=O)[C@@H]1[C@@H](N(Cc2cc3ccccc3o2)C(=O)c2ccc(-c3ccccc3)cc2)c2cc(OCCCO)ccc2N1C(=O)c1ccc(-c2ccccc2)cc1` (stereo not given in full), for which the z-score was 0.893 in assay [1]; 0.249 in assay [2]; 0.402 in assay [3]; -0.777 in assay [4]; 3.06 in assay [5]; 0.604 (inactive) in [6]. Moreover, the z-score in assay [7] is -0.557; in assay [8], 0.511; in assay [9], 1.15 (inactive); in [10], 0.634; in assay [11] it was 0.18 (inactive); in assay [12] it was 1.28 (inactive). The z-score was 0.975 (inactive) in assay [14], 1.47 (inactive) in assay [15], 1.07 (inactive) in [16] and 0.996 in [17]. The composite z-score was 0.192 (inactive) in assay [13], -0.102 in assay [18], -0.547 (inactive) in assay [19] and -0.599 in the assay with XIP peptide (Xip251-270).
